Data: PubChem BioAssay (Tox21)
“And” between values parts separate entries of the source, which are not always exact repeats. Identical values can stand only once. Records with an inconclusive call do not appear. More than one record can exist for a structure, and the calls need not agree. The source made the active and inactive calls. Calls follow the shape of the full dose curve.
% is scaled to controls: 0 for no effect and ±100 for the full control effect; potency is read from the fitted curve at half-maximal effect.

Experiment: qHTS assay to identify small molecule antagonists of the sonic hedgehog signaling (Shh) pathway (AID 1259369); also: nearly all actives have a fitted effect of over 45% in size
Settings: NIH/3T3 Gli1-Luc reporter, Shh antagonist, luminescence 24 h; series mostly up to 42.5 µM; activity change, negative = inhibition: at the top concentration
Description: U.S. Tox21 Program National Center for Advancing Translational Sciences [NCATS] NIH Chemical Genomics Center [NCGC] U.S. Environmental Protection Agency [EPA] National Institutes of Environmental Health Sciences [NIEHS] National Toxicology Program [NTP] U.S. Food and Drug Administration [FDA] Tox21 Assay Overview: The sonic hedgehog (Shh) pathway is essential for normal embryonic development. Dysregulation of the Shh pathway can cause severe developmental defects in organs. Therefore chemicals that interfere with the pathway are potential developmental toxicants. A cell line designated 3T3Gli1-Luc (DMB/OARSA/CFSAN/FDA, Laurel, MD), a NIH/3T3 derived clone containing stably integrated Gli1-Luc reporter is used to detect chemical interference of the Shh pathway, by changes in the expression of the firefly Luc gene under the control of the Gli1 transcriptional response element. This cell line was used to screen Tox21 libraries for identifying and prioritizing the potential developmental toxicants that interfere Shh pathway. Conditioned medium-stimulated mode was used to screen for chemicals inhibiting Shh signaling.
Tox21 Assay Protocol Summary: 3T3 Gli1-Luc cells were dispensed at 2,000 per well in 5uL of culture medium into white solid bottom 1536-well plates (Greiner Bio-One, Monroe, NC) using a Multidrop Combi (Thermo Scientific, Waltham, MA) dispenser. The assay plates were incubated at 37 C and 5% CO2 for 4hr, and then 23nL of compounds dissolved in DMSO and positive control were transferred using a Pintool station (Wako, San Diego, CA). The compound transfer was followed by the addition of 1ul conditioned medium or assay buffer using two separate tips of Flying Reagent Dispenser (FRD, Aurora Discovery, San Diego, CA). The assay plates were incubated at 37C and 5% CO2 for 24hr. For luciferase read, 4uL of Amplite Luciferase reporter gene assay reagent (AAT Bioquest, Inc. Sunnyvale, CA) was added to each well of the assay plates using FRD and incubated at room temperature for 30min. The luminescence signal was measured using a ViewLux plate reader (Perkin Elmer, Shelton, CT).
In the case of `CO[C@]12C[C@@H](COC(=O)c3cncc(Br)c3)CN(C)[C@@H]1Cc1cn(C)c3cccc2c13`, the “activity change, negative = inhibition” value is reported as -20.8% (inactive).
In the case of `CCn1ccnc1CC1COc2ccccc2O1` (stereo not given), the “activity change, negative = inhibition” value is reported as 12.7% (inactive).
For `NS(=O)(=O)c1ccc(C(=O)O)cc1`, the “activity change, negative = inhibition” value was 27.5% (inactive).
With `CCOC(=O)[C@H](CCc1ccccc1)N[C@@H](C)C(=O)N1[C@H](C(=O)O)C[C@@H]2CCC[C@@H]21` the “activity change, negative = inhibition” value was 26.1% (inactive).
With `CC(C)(C)c1ccc(O)c(O)c1` the Potency was 15.9 µM (active) and 6.86 µM (active).
For `CCN1CCC[C@H]1CNC(=O)c1c(O)c(Cl)cc(Cl)c1OC`, the “activity change, negative = inhibition” value was 23.6% (inactive).
For `O=c1n(CCO)c(=O)n(CCO)c(=O)n1CCO`, the Potency was “inactive and 27.3 µM (active)”.
For `CN(C)CCCNCCCN(C)C`, the “activity change, negative = inhibition” value was 23.5% [at 92.4 µM] (inactive).
In the case of `O=C1CCCN1C1CCCCC1`, the “activity change, negative = inhibition” value is reported as 4.89% [at 92.4 µM] (inactive).
In the case of `C[N+](C)(C)CC(O)CC(=O)[O-]` (stereo not given), the “activity change, negative = inhibition” value is reported as 2.71% (inactive).
With `COC(=O)c1c(Cl)c(Cl)c(C(=O)OC)c(Cl)c1Cl` the “activity change, negative = inhibition” value was -16.3% [at 92.4 µM] (inactive).
In the case of `O=C(CCCN1CCC(O)(c2cccc(C(F)(F)F)c2)CC1)c1ccc(F)cc1`, the “activity change, negative = inhibition” value is reported as 6.65% (inactive).
In the case of `CO/N=C(/C(=O)N[C@@H]1C(=O)N2C(C(=O)OCOC(=O)C(C)(C)C)=C(C)CS[C@H]12)c1csc(N)n1`, the “activity change, negative = inhibition” value is reported as 13% (inactive).
In the case of `CN1C(=O)N(C)C(O)C1O` (stereo not given), the “activity change, negative = inhibition” value is reported as -8.55% [at 92.4 µM] (inactive).
With `CC1(C)C(O)C(C)(C)C1O` (stereo not given) the “activity change, negative = inhibition” value was 0% [at 92.4 µM] (inactive).
In the case of `Cn1cc(S(C)=O)c(=O)c2ccc(F)cc21` (stereo not given), the “activity change, negative = inhibition” value is reported as 21.2% (inactive).
With `COCCc1ccc(OCC(O)CNC(C)C)cc1` (stereo not given) the Potency was “inactive”.
With `NC(=O)c1ccc(N)cc1` the “activity change, negative = inhibition” value was 15.3% [at 92.4 µM] (inactive).
For `CC(=O)CC(C)C`, the “activity change, negative = inhibition” value was 7.59% [at 92.4 µM] (inactive).
In the case of `O=C1CCCCCCCCCCCN1`, the Potency is reported as “inactive”.
With `COc1cc(C(=O)N2CCCCCCC2)cc(OC)c1OC` the “activity change, negative = inhibition” value was -0.475% (inactive).
For `CCCCCCCCCCCCCCCCC`, the “activity change, negative = inhibition” value was 6.19% [at 92.4 µM] (inactive).
With `NS(=O)(=O)c1cc2c(cc1Cl)NC(C1CC3C=CC1C3)NS2(=O)=O` (stereo not given) the “activity change, negative = inhibition” value was 3.8% (inactive).
With `CC(C)(C)c1nnc(NS(=O)(=O)c2ccccc2)s1` the “activity change, negative = inhibition” value was -8.21% (inactive).
In the case of `O=C(c1ccccc1)C1CCCCC1`, the “activity change, negative = inhibition” value is reported as 2.59% [at 92.4 µM] (inactive).
With `COc1ccccc1OCC(O)CN1CCN(CC(=O)Nc2c(C)cccc2C)CC1` (stereo not given) the “activity change, negative = inhibition” value was 1.96% (inactive).
In the case of `N[C@H](C(=O)O)c1ccc(O)cc1`, the “activity change, negative = inhibition” value is reported as 17.6% [at 19 µM] (inactive).
In the case of `CCOC(C)(C)C`, the “activity change, negative = inhibition” value is reported as 24.4% [at 92.4 µM] (inactive).
For `COC(=O)CCSCCC(=O)OC`, the “activity change, negative = inhibition” value was 17.4% [at 92.4 µM] (inactive).
In the case of `O=c1[nH]c(=O)n([C@H]2C[C@H](O)[C@@H](CO)O2)cc1I`, the “activity change, negative = inhibition” value is reported as -1.9% (inactive).
For `CN(C)CCCSc1ccccc1NC(=O)/C=C/c1ccccc1`, the “activity change, negative = inhibition” value was -22.7% (inactive).
With `Oc1ccc(C2CNCCc3c2cc(O)c(O)c3Cl)cc1` (stereo not given) the “activity change, negative = inhibition” value was -23.2% (inactive).
In the case of `N#Cc1ccc(C2CCCc3cncn32)cc1` (stereo not given), the “activity change, negative = inhibition” value is reported as 9.11% (inactive).
With `NS(=O)(=O)c1ccccc1Cl` the “activity change, negative = inhibition” value was 0.945% [at 92.4 µM] (inactive).
For `CC(C)NCC(O)c1ccc(NS(C)(=O)=O)cc1` (stereo not given), the “activity change, negative = inhibition” value was -0.57% [at 92.4 µM] (inactive).
With `Cc1cc2c(cc1S(N)(=O)=O)S(=O)(=O)CCC2` the “activity change, negative = inhibition” value was 20.6% (inactive).
With `Nc1nc2c(ncn2COC(CO)CO)c(=O)[nH]1` the “activity change, negative = inhibition” value was 19.6% (inactive).
In the case of `CCCCCOC(=O)CCCCC`, the “activity change, negative = inhibition” value is reported as 17.2% [at 92.4 µM] (inactive).
In the case of `COc1nc(N)nc2c1ncn2[C@@H]1O[C@H](CO)[C@@H](O)[C@@H]1O`, the “activity change, negative = inhibition” value is reported as -6.14% (inactive).
With `CC(=O)OC/C=C(\C)CC/C=C(\C)CCC=C(C)C` the “activity change, negative = inhibition” value was 4.93% [at 92.4 µM] (inactive).
